Test results as given in the supplement of paper PMC13380429.

System: Vero E6 infected with SARS-CoV-2
Experiment: inhibition of SARS-CoV-2 cytopathic effect; higher = more antiviral protection, active = above 15
Settings: 48 h

Measured: inhibition of SARS-CoV-2 cytopathic effect

C#CCN(C)[C@H](C)Cc1ccccc1 [selegiline]
inactive: 1 nM 0.68% | 8.33 nM -1.21% | 100 nM 1.02% | 833.33 nM 0.09% | 10000 nM -0.75%

O[C@@H](COc1cccc2ncccc12)CN1CCN([C@@H]2c3ccccc3[C@@H]3[C@H](c4ccccc42)C3(F)F)CC1 [zosuquidar]
inactive: 1 nM -0.36% | 8.33 nM 1.65% | 100 nM 0.11% | 833.33 nM 0.85% | 10000 nM -3.28%

Nc1ccc(C(=O)Nc2cccc(-c3nc(N4CCOCC4)c4oc5ncccc5c4n3)c2)cn1
active: 10000 nM 20.4%
inactive: 1 nM -0.93% | 8.33 nM -2.3% | 100 nM -2.43% | 833.33 nM 0%

C[N+]1(C)[C@@H]2C[C@@H](OC(=O)[C@H](CO)c3ccccc3)C[C@H]1[C@@H]1O[C@@H]12 [methscopolamine]
inactive: 1 nM -1.29% | 8.33 nM -0.27% | 100 nM 1.56% | 833.33 nM 0.62% | 10000 nM 1.83%

O=C1c2ccccc2C(Cc2ccncc2)(Cc2ccncc2)c2ccccc21
inactive: 1 nM 1.49% | 8.33 nM -1.95% | 100 nM -1.48% | 833.33 nM -2.88% | 10000 nM -3.65%

C[C@H](NC(=O)[C@@H](O)c1cc(F)cc(F)c1)C(=O)N[C@@H]1C(=O)N(C)c2ccccc2-c2ccccc21
inactive: 1 nM -3.7% | 8.33 nM -4.79% | 100 nM -8.67% | 833.33 nM -14% | 10000 nM -7.15%

CCCC(C)(COC(N)=O)COC(=O)NC(C)C (stereo not given)
inactive: 1 nM 1.17% | 8.33 nM 2.25% | 100 nM 2.38% | 833.33 nM 4.43% | 10000 nM 0.83%

C[N+](C)(C)CC(=O)O [betaine]
inactive: 1 nM -1.71% | 8.33 nM -0.6% | 100 nM 0.16% | 833.33 nM 1.31% | 10000 nM -1.65%

COc1cccc(C=NCCN=Cc2cccc(OC)c2[O-])c1[O-].[Cl-].[Mn+3]
inactive: 1 nM 2.33% | 8.33 nM 1.86% | 100 nM 0.89% | 833.33 nM 1.11% | 10000 nM 14.1%

CC(OC(=O)OC1CCCCC1)OC(=O)C1=C(CSc2nnnn2CCN(C)C)CS[C@@H]2[C@H](NC(=O)Cc3csc(N)n3)C(=O)N12 (stereo not given in full) [cefotiam-cilexetil]
inactive: 1 nM -0.8% | 8.33 nM 0.27% | 100 nM 0.74% | 833.33 nM 0.5% | 10000 nM -0.94%

O=C1CC2(CCCC2)CC(=O)N1CCCCNC[C@H]1COc2ccccc2O1 (racemic)
inactive: 1 nM 2.83% | 8.33 nM -1.41% | 100 nM -1.75% | 833.33 nM -0.98% | 10000 nM -5.48%

CC(C)C(N)C(=O)O (stereo in doubt) [L-valine]
inactive: 1 nM 0.78% | 8.33 nM -0.34% | 100 nM 0.64% | 833.33 nM -0.11% | 10000 nM 1.66%

O=C1CCC[C@@H]2[C@H]3CCCN4CCC[C@@H](CN12)[C@@H]34 [matrine]
inactive: 1 nM -2.75% | 8.33 nM -0.7% | 100 nM -1.73% | 833.33 nM -0.8% | 10000 nM -2.2%

O=C(Nc1c(Cl)cncc1Cl)c1ccc(OC(F)F)c(OCC2CC2)c1 [roflumilast]
inactive: 1 nM -0.45% | 8.33 nM 1.68% | 100 nM 0.72% | 833.33 nM -0.19% | 10000 nM 0.85%

CC(=O)O[C@@]12CO[C@@H]1C[C@H](O)[C@@]1(C)C(=O)[C@H](O)C3=C(C)[C@@H](O)C[C@@](O)([C@@H](OC(=O)c4ccccc4)[C@H]21)C3(C)C [10-deacetylbaccatin]
inactive: 1 nM -0.5% | 8.33 nM 0.94% | 100 nM -1.67% | 833.33 nM -4.55% | 10000 nM -2.63%

C[N+]1(C)CCCC(OC(=O)C(O)(c2ccccc2)c2ccccc2)C1 (stereo not given) [mepenzolate]
inactive: 1 nM -0.21% | 8.33 nM -0.16% | 100 nM -3.53% | 833.33 nM 0.26% | 10000 nM 0.49%

N[C@H](CO)C(=O)O [D-serine]
inactive: 1 nM -1.38% | 8.33 nM 1.46% | 100 nM -1.84% | 833.33 nM -1.45% | 10000 nM 1.69%

C[C@H](Oc1ccc(S(C)(=O)=O)cc1C(=O)N1CCN(c2ncc(C(F)(F)F)cc2F)CC1)C(F)(F)F [bitopertin]
inactive: 1 nM 1.07% | 8.33 nM 0.78% | 100 nM 1.93% | 833.33 nM 0.34% | 10000 nM -3.97%
